About 800 (1.6%) of roughly 50,000 compounds showed an effect of 50% or more. The sample as a whole holds a higher share of strong results than the screen did.
Each compound was assayed against Bcl-2-like protein 10 (Homo sapiens) (UniProt Q9HD36) (assay: TR3 peptide-Bcl-B binding displacers, biochemical primary FP assay, phenotype converters (AID 1240;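 note: 0% = Bcl-B with tracer peptide and DMSO and 100% = tracer peptide lacking Bcl-B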)). Conditions: GST-Bcl-B / FITC-TR3 peptide fluorescence polarization; stronger effect = higher value; compound at 3.75 mg/L.
Chain of Bcl-2-like protein 10 (Homo sapiens) (Q9HD36 whole entry, looked up): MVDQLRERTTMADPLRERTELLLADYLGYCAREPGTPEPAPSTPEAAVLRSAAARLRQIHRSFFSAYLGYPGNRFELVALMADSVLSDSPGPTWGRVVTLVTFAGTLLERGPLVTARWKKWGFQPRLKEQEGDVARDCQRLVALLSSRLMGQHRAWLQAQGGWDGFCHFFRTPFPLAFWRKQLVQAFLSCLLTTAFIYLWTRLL

Compound	displacement [%]
CCOC(=O)C1=C(N)Oc2c(ccc3ccccc23)C1c1ccc(OC)cc1 (centres undefined)	108
COc1ccc(/C=C2/SC(=O)N(c3ccccc3)C2=O)c(OC)c1	5.9
CCOC(=O)c1ccc(Nc2nc3nonc3nc2NC(C)C)cc1	-7.1
CCOC(=O)c1ccc(NC(=O)CC)cc1	4.7
COc1ccc(CCC(=O)Nc2cc(Cl)cc(Cl)c2)cc1	0.3
O=C(Nc1ccc2c(c1)OCCO2)c1ccc(Br)cc1	-0.2
Cc1ccc(N=Cc2c(O)n(-c3ccccc3)c(=O)[nH]c2=O)cc1	-5.6
C=CCOC(=O)C1=C(C)NC(C)=C(C(=O)OCC=C)C1c1ccc(C)o1	12.2
O=C(Nc1ccc([N+](=O)[O-])cn1)c1cc(-c2ccc(Cl)c(Cl)c2)nc2ccccc12	52.4
CCN1CCc2c(sc(NC(=O)Nc3ccc(Cl)c(Cl)c3)c2C(N)=O)C1	111
C/C(=N\NC(=O)c1cc(C23CC4CC(CC(C4)C2)C3)[nH]n1)c1ccc(N)cc1	-8.7
O=C(COc1ccccc1Cl)Nc1ccc2nn(-c3ccccc3)nc2c1	78.4
CS(=O)(=O)N(Cc1ccc(Cl)cc1)c1ccc(C(=O)NCc2ccco2)cc1	-14.6
CCOc1cc(C(=S)N2CCOCC2)ccc1OC(=O)c1cccc([N+](=O)[O-])c1	8.7
COc1cc(C2/C(=C(\O)c3ccc(F)cc3)C(=O)C(=O)N2c2nncs2)ccc1O (centres undefined)	8.3
CCCC(C)NC(=O)c1ccc(Cl)c([N+](=O)[O-])c1 (centres undefined)	-0.1
COc1ccccc1CC(=O)N1CCN(c2ccc([N+](=O)[O-])cc2)CC1	11.9
Cc1ccc(C(=O)Nc2ccccc2C(=O)NC(Cc2c[nH]c3ccccc23)C(=O)O)cc1 (centres undefined)	7.1
O=C(Nc1cc(-c2nc3ccccc3s2)ccc1Cl)c1ccc([N+](=O)[O-])cc1	90.8
Cc1cc(C)c2nc3s/c(=C\c4ccc(-c5cc([N+](=O)[O-])c(C)cc5C)o4)c(=O)n3c2c1	-20.8
NS(=O)(=O)c1ccc(-c2ccc(/C=C3\Sc4ccccc4C3=O)o2)cc1	-71.8
O=C1NC(=O)c2ccc3c4c(ccc1c24)CC3	55.5
Cc1ccc(C(=O)Nc2ccc(-c3nc4ncccc4o3)cc2)cc1C	21.5
O=C(NCC1CCS(=O)(=O)C1)OC1CCCCC1 (centres undefined)	2
O=C(O)C(Cc1ccccc1)n1c(O)c(/C=C2\C=Nc3ccccc32)sc1=S (centres undefined)	-2.3
COc1ccc(/C=C2/C=C(c3ccccc3)OC2=O)c(OC)c1	-30
COc1cc(C(=O)Oc2ccc(Cl)cc2C)cc(OC)c1OC	2.1

Compound	displacement [%]
CC1=C(C(=O)Nc2ccc(Cl)cc2)C(c2ccc([N+](=O)[O-])cc2)NC(=O)N1 (centres undefined)	124
O=C1c2ccccc2-c2onc3ccc(Cl)c1c23	40.4
N#C/C(=C\c1cccc(F)c1)c1nc(-c2ccc([N+](=O)[O-])cc2)cs1	8.5
N#C/C(=C/c1ccc(-c2ccc(S(N)(=O)=O)cc2)o1)C(=O)Nc1ccccc1	-0.4
Cc1ccc(S(=O)(=O)N/N=C/c2ccc(-c3ccc([N+](=O)[O-])cc3C)o2)cc1	52.8
Cc1cc(OCC(=O)NC2C3CC4CC(C3)CC2C4)ccc1Br (centres undefined)	-6.7
Cc1ccc(-c2csc(/C(C#N)=C/c3sccc3C)n2)c(C)c1	69.3
COC(=O)Cn1cc(/C=C2\C(=O)NC(=O)N(c3cc(C)cc(C)c3)C2=O)c2ccccc21	-4.6
COc1ccc(/C=C2/SC(=Nc3ccc(O)cc3)NC2=O)cc1	-15.9
CCCCOc1ccc(C=O)cc1OCC	-7.3
COC(=O)C(C)Oc1cc2oc(=O)cc(-c3ccccc3)c2cc1Cl (centres undefined)	10.3
COc1ccc(CNC(=O)c2c(-c3c(Cl)cccc3Cl)noc2C)cc1	0.9
O=C(NCc1ccccn1)C(=O)Nc1ccccc1F	-20.9
CC(C)CN1C(=O)c2ccc(C(=O)Nc3c[nH]c(=O)[nH]c3=O)cc2C1=O	7.8
O=[N+]([O-])/C=C/c1ccc(-c2ccc(Cl)cc2)o1	14.7
COc1cccc(-n2c(O)c(/C=C3\C=c4ccccc4=N3)c(=O)[nH]c2=O)c1	-0.4
C/C(=N\NC(=O)c1ccccn1)c1ccc(F)cc1	-18.6
C=CCOc1ccc(/C=C2\C(=O)NC(=O)N(c3ccc(Cl)cc3)C2=O)cc1OCC	-4
COc1ccccc1/C=c1/sc2nc(-c3ccc(Cl)cc3Cl)nn2c1=O	7.3
CN1CCN(c2ccc3c4c(cccc24)C(=O)N(CCO)C3=O)CC1	155
N#C/C(=C/c1cccc(Cl)c1)c1nc(-c2ccc(Cl)cc2)cs1	-4.7
O=[N+]([O-])c1ccc(-c2noc(-c3ccccc3Br)n2)cc1	4.3
CCOC(=O)c1ccc(-c2ccc(/C=C3/C(=O)NC(=O)N(c4ccc(OC)cc4)C3=O)o2)cc1	86.2
O=C(/C=C/c1ccc(S(=O)(=O)Nc2ccccc2)cc1)C1C(=O)c2ccccc2C1=O	31.1
CC(C)OP(=O)(OC(C)C)C(Nc1ccc(Br)cc1)c1ccc(O)cc1 (centres undefined)	-13.8
O=C(O)CCN1C(=O)/C(=C\c2ccc3c(c2)OCO3)SC1=S	-2.7
CCCS(=O)(=O)c1c(S(=O)(=O)CCC)c2c(C)cccn2c1C(N)=O	-9.8

— PubChem BioAssay AID1240 (Sanford-Burnham Center for Chemical Genomics, 2008)
